From ChEMBL document CHEMBL1961873, “Compounds: GSK PKIS; Assays: Nanosyn kinase panel” (2012)

target: Activated CDC42 kinase 1 (Homo sapiens) (UniProt Q07912); conditions: at 1 µM
Sequence (Q07912 whole entry, looked up): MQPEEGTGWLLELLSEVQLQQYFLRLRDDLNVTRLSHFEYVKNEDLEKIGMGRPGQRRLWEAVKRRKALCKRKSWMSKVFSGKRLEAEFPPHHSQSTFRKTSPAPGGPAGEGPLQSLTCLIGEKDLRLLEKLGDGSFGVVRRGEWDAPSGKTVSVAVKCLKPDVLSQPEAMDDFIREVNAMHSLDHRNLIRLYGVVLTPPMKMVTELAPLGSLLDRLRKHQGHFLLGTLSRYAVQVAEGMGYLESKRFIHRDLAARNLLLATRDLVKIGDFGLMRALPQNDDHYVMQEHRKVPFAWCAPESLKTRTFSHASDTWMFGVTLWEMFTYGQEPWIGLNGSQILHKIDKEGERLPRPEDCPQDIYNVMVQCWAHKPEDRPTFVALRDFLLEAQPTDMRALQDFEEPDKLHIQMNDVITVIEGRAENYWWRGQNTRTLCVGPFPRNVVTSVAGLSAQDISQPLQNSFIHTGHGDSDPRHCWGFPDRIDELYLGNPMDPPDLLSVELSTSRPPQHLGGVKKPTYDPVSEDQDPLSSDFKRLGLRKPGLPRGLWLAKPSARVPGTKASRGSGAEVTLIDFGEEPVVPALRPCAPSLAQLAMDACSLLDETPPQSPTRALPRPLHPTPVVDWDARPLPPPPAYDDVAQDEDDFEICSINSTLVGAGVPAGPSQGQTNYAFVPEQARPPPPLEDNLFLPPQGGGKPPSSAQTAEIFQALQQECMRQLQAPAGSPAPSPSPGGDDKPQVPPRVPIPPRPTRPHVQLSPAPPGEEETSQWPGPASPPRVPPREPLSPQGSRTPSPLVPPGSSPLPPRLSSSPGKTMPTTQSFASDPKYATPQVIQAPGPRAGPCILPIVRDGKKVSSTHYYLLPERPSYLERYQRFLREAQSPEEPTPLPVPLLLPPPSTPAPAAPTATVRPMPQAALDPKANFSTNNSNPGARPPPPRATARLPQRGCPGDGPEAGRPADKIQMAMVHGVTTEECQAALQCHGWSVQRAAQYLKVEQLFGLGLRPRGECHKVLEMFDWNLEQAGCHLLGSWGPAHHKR

| SMILES | inhibition |
| --- | --- |
| COc1ccc(-c2coc3ncnc(N)c23)cc1 | 1.05% |
| O=C1NC(=O)C(c2cccc(Cl)c2)=C1Nc1ccc(O)c(Cl)c1 | -0.58% |
| CS(=O)(=O)CCNCc1nc(-c2ccc3ncnc(Nc4ccc(F)c(Cl)c4)c3c2)cs1 | 2.87% |
| COc1cc2c(cc1Nc1nc(N3CCc4ccccc43)c3cc[nH]c3n1)N(C(=O)CN(C)C)CC2 | 1.93% |
| O=C1Nc2ccc(C(=O)c3ccco3)cc2C1=Cc1cc(Cl)c(O)c(Cl)c1 | 6.27% |
| CCCN1CCC=C(c2ccc(Nc3nc(Nc4ccccc4C(N)=O)c4cc[nH]c4n3)c(C)c2)C1 | 12.7% |
| COc1cccc(-n2ncc3c(N/N=C/c4cccc(F)c4)ncnc32)c1 | 0.25% |

target: High affinity nerve growth factor receptor (Homo sapiens) (UniProt P04629); conditions: at 0.1 µM;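 note: each value is a mean of replicate percent inhibition readings against TRKA kinase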
Sequence (P04629 33-796 limits assumed): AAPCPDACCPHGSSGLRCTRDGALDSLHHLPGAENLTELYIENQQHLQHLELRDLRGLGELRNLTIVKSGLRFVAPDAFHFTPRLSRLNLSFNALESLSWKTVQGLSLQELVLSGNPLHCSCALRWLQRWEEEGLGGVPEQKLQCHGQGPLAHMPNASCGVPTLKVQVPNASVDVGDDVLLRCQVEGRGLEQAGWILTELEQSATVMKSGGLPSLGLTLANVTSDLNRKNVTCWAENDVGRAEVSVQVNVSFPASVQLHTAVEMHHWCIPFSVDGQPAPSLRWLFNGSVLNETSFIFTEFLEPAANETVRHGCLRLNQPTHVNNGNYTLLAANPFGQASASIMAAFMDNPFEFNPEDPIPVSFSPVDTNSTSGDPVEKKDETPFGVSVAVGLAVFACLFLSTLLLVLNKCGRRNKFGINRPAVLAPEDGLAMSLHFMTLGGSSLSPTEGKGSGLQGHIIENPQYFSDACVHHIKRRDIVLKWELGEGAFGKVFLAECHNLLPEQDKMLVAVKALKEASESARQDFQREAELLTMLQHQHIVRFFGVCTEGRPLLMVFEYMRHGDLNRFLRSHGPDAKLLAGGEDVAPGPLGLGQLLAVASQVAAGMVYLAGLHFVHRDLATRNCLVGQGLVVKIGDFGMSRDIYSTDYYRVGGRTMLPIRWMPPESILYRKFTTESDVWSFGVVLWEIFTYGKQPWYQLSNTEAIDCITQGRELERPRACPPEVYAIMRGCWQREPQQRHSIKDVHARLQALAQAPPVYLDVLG

| SMILES | inhibition |
| --- | --- |
| CC(C)=Cc1cccc2c1/C(=N/Nc1ccc(S(N)(=O)=O)cc1)C(=O)N2 | 6.87% |
| COC(=O)Nc1nc2cc(Oc3cccc(NC(=O)Nc4cc(C(F)(F)F)ccc4F)c3)ccc2[nH]1 | -2.72% |
| Nc1ncnc2occ(-c3ccc(NC(=O)Nc4cc(C(F)(F)F)cc(C(F)(F)F)c4)cc3)c12 | 37.1% |
| CCn1c(-c2nonc2N)nc2cncc(C(=O)N3CCNCC3)c21 | 1.71% |
| NC(=O)c1ccc(-c2nc(-c3ccccn3)c(-c3ccc4c(c3)OCO4)[nH]2)cc1 | 1.52% |
| CCn1c(-c2nonc2N)nc2c(C#CC(C)(C)O)nc(CN3CCCC3)cc21 | -2.07% |
| NCc1ccc(-c2nc(-c3ccc(Cl)c(O)c3)c(-c3ccncc3)[nH]2)cc1 | -4.35% |
| N#Cc1c(NC(=O)c2cccc3ccccc23)sc2c1CCCC2 | 3.35% |
| Cc1cc(O)cc(C)c1/C=C/c1cncc(-c2nn[nH]n2)c1 | 3.09% |
| Cc1cccc(-c2n[nH]cc2-c2ccc3ncccc3n2)n1 | -1% |
| O=C1NC(=O)C(N2CCc3ccccc32)=C1c1ccc(Cl)cc1 | 4.36% |
| CCn1c(-c2nonc2N)nc2ccncc21 | 0.03% |
| Cc1nnc(-c2ccc(C)c(-c3ccc(C(=O)Nc4cccc(C#N)c4)cc3)c2)o1 | 1.28% |
| COc1ccc(-c2nn3ncccc3c2-c2ccnc(Nc3ccc(Cl)c(C(F)(F)F)c3)n2)cc1 | -2.59% |
| CS(=O)(=O)CCNCc1ccc(-c2ccc3ncnc(Nc4ccc(OCc5ccccc5)c(Cl)c4)c3c2)o1 | 2.31% |
| O=C1NC(=O)C(c2ccc(Cl)cc2)=C1Nc1ccc(Cl)c(C(=O)O)c1 | 0.44% |
| CCc1cccc(NC(=O)Nc2ccc(Oc3ccc4nc(NC(=O)OC)[nH]c4c3)cc2)c1 | 30.8% |

| SMILES | inhibition |
| --- | --- |
| Nc1ncnc2occ(-c3ccc(NC(=O)Nc4cccc(C(F)(F)F)c4)cc3)c12 | 63.9% |
| CCn1c(-c2nonc2N)nc2c(C#CC(C)(C)O)nc(OC[C@@H](N)c3ccccc3)cc21 | -0.3% |
| Cc1ccc(NC(=O)c2ccnc(N3CCCC3)c2)cc1-c1ccc(C(=O)NCC2CC2)cc1 | 1.92% |
| CCn1c(-c2nonc2N)nc2cncc(C(=O)N3CC[C@H](N)C3)c21 | 0.41% |
| Cn1cc(C=C2C(=O)Nc3cccnc32)c2ccccc21 | 13.9% |
| CN(C)c1cc2c(Nc3ccc4nc(Cc5ccccc5)[nH]c4c3)ncnc2cn1 | 4.28% |
| O=C1NC(=O)C(c2ccccc2Cl)=C1Nc1cccc(O)c1 | 4.19% |
| CC(=O)Nc1cccc(C#Cc2cncnc2Nc2ccc(OCc3cccc(F)c3)c(Cl)c2)n1 | -4.25% |
| COc1ccccc1Nc1ncc(-c2ccccc2)o1 | 1.73% |
| CCn1c(-c2nonc2N)nc2c(N3CCCC3)nccc21 | 1.23% |
| COc1ccc(-c2coc3ncnc(N)c23)cc1 | 1.6% |
| O=C1NC(=O)C(c2cccc(Cl)c2)=C1Nc1ccc(O)c(Cl)c1 | -3.23% |
| CS(=O)(=O)CCNCc1nc(-c2ccc3ncnc(Nc4ccc(F)c(Cl)c4)c3c2)cs1 | 3.85% |
| COc1cc2c(cc1Nc1nc(N3CCc4ccccc43)c3cc[nH]c3n1)N(C(=O)CN(C)C)CC2 | 0.79% |
| O=C1Nc2ccc(C(=O)c3ccco3)cc2C1=Cc1cc(Cl)c(O)c(Cl)c1 | 4.97% |
| CCCN1CCC=C(c2ccc(Nc3nc(Nc4ccccc4C(N)=O)c4cc[nH]c4n3)c(C)c2)C1 | 2.13% |
| COc1cccc(-n2ncc3c(N/N=C/c4cccc(F)c4)ncnc32)c1 | 3.27% |
